# Assay results: PubChem BioAssay AID463082 (The Scripps Research Institute Molecular Screening Center, 2010)
# Hit rate of the full screen: of about 330,000 compounds, about 4,900 (1.5%) were called active.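 The calls were made as follows: active = inhibition above the mean inhibition across the screen plus 3 SD (cut at about 25% in these data); inactive = the rest.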 Only a selection was taken, and actives are over-represented in it overall.
# Target: Platelet-activating factor acetylhydrolase (Homo sapiens) (UniProt Q13093)
# Sequence (Q13093 whole entry, looked up): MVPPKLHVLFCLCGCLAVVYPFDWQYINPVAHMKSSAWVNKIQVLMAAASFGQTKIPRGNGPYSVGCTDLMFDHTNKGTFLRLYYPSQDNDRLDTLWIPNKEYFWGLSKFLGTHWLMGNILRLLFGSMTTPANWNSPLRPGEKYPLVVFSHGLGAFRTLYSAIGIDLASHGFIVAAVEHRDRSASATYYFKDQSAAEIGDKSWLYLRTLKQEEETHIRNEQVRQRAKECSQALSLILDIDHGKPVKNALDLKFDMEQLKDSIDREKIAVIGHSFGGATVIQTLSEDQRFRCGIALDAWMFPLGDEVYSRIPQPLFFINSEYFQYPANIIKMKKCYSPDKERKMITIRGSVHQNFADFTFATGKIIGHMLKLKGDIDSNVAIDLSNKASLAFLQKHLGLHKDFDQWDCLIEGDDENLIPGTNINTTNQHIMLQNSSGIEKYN
# Assay: pPAFAH enzyme inhibitors, primary screen, biochemical, fluorescence polarization, human (AID 463082);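 also: inhibitors block binding of the rhodamine activity-based probe so polarization drops; 0% = enzyme with DMSO and 100% = wells lacking pPAFAH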
# Settings: recombinant pPAFAH, FP-rhodamine probe fluorescence polarization; at 3.39 µM; hits give high values
row,Compound,inhibition
1,C=CCn1cnc2scc(-c3ccccc3)c2c1=O,0.46% (inactive)
2,Cc1nnc(SCC(=O)N(C(C)C)C(C)C)nc1C,0.01% (inactive)
3,Cc1cc2nc(C(F)(F)F)cc(-c3cccs3)n2n1,-3.12% (inactive)
4,O=C(CNC(=O)c1n[nH]c2ccccc12)Nc1cc(Cl)ccc1Cl,-4.9% (inactive)
5,Cc1ccccc1OCC(=O)NNC(=O)c1cc(S(=O)(=O)N(C)C)ccc1N1CCCC1,-0.66% (inactive)
6,Cc1onc(C(=O)NN)c1-c1csc(COc2ccccc2)n1,-3.91% (inactive)
7,C/C(=N\Nc1cccc(C(=O)O)c1)c1ccc2c(c1)Nc1ccccc1S2,32.8% (active)
8,O=C(O)c1ccc(N/N=C/c2ccc3ncccc3c2)cc1,4.87% (inactive)
9,CCC(=C/c1sc2ccc3ccccc3c2[n+]1C)/C=C1\Sc2ccc3ccccc3c2N1C,32.4% (active)
10,O=C1COc2ccc(C(=O)COC(=O)c3cccnc3Cl)cc2N1,3.48% (inactive)
11,COCCn1c(SC(C)C(=O)NC2CC2)nnc1-c1cccc(C)c1 (stereo not given),-1.49% (inactive)
12,O=C(CN1C(=O)NC2(CCCCC2)C1=O)N1CCN(C(=O)c2cccs2)CC1,2.46% (inactive)
13,CC(=O)Nc1cccc(OCC(=O)/C=C2\N(C)c3ccccc3C2(C)C)c1,1.61% (inactive)
14,CC/C(O)=C1\C(=O)CC(C)(C)CC1=NCCc1nc2ccccc2[nH]1,-2.43% (inactive)
15,COc1ccc(C(CNC(=O)c2cccc(NS(=O)(=O)c3ccc(C)c(F)c3)c2)N2CCCC2)cc1 (stereo not given),5.75% (inactive)
16,Cc1csc(SCC(=O)Nc2sccc2C#N)n1,11.3% (inactive)
17,Cc1ccc(NC(=O)C2CC(=O)N(c3ccc4c(c3)OCCO4)C2)cc1S(=O)(=O)N1CCCCCC1 (stereo not given),0.97% (inactive)
18,CCN(C(=O)COC(=O)c1cc(NS(=O)(=O)c2ccc(Cl)c([N+](=O)[O-])c2)ccc1O)C1CCCCC1,-1.02% (inactive)

row,Compound,inhibition
1,Cc1cc(S(=O)(=O)Nc2ccc(C(=O)NCC(c3ccco3)N3CCCC3)cc2)ccc1F (stereo not given),-0.43% (inactive)
2,Cc1ccc(C(=O)NCC(=O)OCC(=O)NC2CCCCCCC2)cc1,9.66% (inactive)
3,CC(=O)Oc1c(C(=O)c2nnc(C)o2)c(=O)n(Cc2ccccc2)c2ccccc12,4.19% (inactive)
4,Cc1cc2nc3c(=O)n(Cc4ccccc4)c(=O)[nH]c3nc2cc1N,59.1% (active)
5,COc1ccccc1C(=O)Nc1cccc(C(=O)N2CCOCC2)c1,-0.6% (inactive)
6,COC(=O)C1(CCSC)NC(c2ccc(OC)cc2OC)C2C(=O)N(c3cccc(C(C)=O)c3)C(=O)C21 (stereo not given),8.06% (inactive)
7,Cc1cc(NC(=O)c2ccccc2C)no1,2.84% (inactive)
8,CN(CC(=O)NC1CCCC1)S(=O)(=O)c1cnc[nH]1,5.78% (inactive)
9,CCCCOc1ccc(N(CC(=O)NC(C)C)C(=O)CCC(=O)Nc2ccccn2)cc1,28.3% (active)
10,CCCc1cc(=O)[nH]c(SCC(=O)c2c(N)n(CC(C)C)c(=O)n(C)c2=O)n1,0.06% (inactive)
11,CCCCOc1ccc(C(=O)NCC(=O)OCC(=O)N2CCN(S(=O)(=O)c3ccc(C)cc3C)CC2)cc1,28% (active)
12,CC(C)C(O)C1CCN(Cc2nc(Cc3ccccc3Cl)no2)CC1 (stereo not given),1.22% (inactive)
13,COc1ccccc1OCCC(=O)OCC(=O)NC(=O)NC(C)(C)C,2.65% (inactive)
14,CCCc1ccc(C(=O)[C@@H]2[C@@H](C(C)=O)N3c4ccc(F)cc4C=C[C@@H]3[C@@]23C(=O)Nc2ccccc23)cc1,2.89% (inactive)
15,O=C(CNC(=O)C1COc2ccccc2O1)N/N=C/c1cc(Br)c(O)c(Br)c1 (stereo not given),26.3% (active)
16,N#C/C(=C\c1ccc(O)c(O)c1)C(=O)NCc1ccccc1,28.2% (active)
17,CC(=O)Nc1ccc(S(=O)(=O)NC(C)C(=O)OCC(=O)NC2CCCC2)cc1 (stereo not given),-1.59% (inactive)
